Data on one compound can be found in PubChem BioAssay AID2157 (National Center for Advancing Translational Sciences (NCATS), 2009).

The test deals with Polyunsaturated fatty acid lipoxygenase ALOX15 (Homo sapiens) (UniProt P16050). In words: Confirmation qHTS Assay for Inhibitors of 15-hLO (15-human lipoxygenase). The note with it: purified enzyme, xylenol orange hydroperoxide absorbance; active compounds read low. The text has this:
Assay Provider: Holman, T.R., University of California, Santa Cruz Screening Center PI: Austin, Christopher P. Screening Center: NIH Chemical Genomics Center Human lipoxygenase 15hLO-1 is a member of the closely related lipoxygenase family of enzymes which catalyze the site-specific oxidation of arachidonic acid to various hormone precursor molecules and as such is a candidate for drug development in a variety of disease areas, such as cancer and inflammation. Inhibition of 15hLO-1 activity was screened by utilizing arachidonic acid as a substrate. The extent of hydroperoxide product formation was measured by a secondary chromogenic reaction in which xylenol orange (XO, Sigma-Aldrich, cat. number 39,818-7) reacts with the ferric ions produced from the reaction between the hydroperoxide and ferrous ions. The Fe(III)-XO complex is characterized with red-shifted absorbance at 560 nm. A purified preparation of human 15hLO-1 was supplied by Professor Ted Holman, University of California, Santa Cruz. This assay includes some confirmation and follow-up compounds for related primary screening assay AID 887.
Assay Protocol: Buffer: 25 mM Hepes pH 7.5, 0.01% Triton X-100. […] The absorbance at 405 and 573 nm were measured using ViewLux (Perkin-Elmer) High-throughput CCD imager and absorbance protocol settings. The 573-to-405 absorbance ratio was used to compute reaction progress.
On the technique in general: In qHTS, concentration-response curves come from the screen itself.

Records with an inconclusive call do not appear. Values without a mark were called inactive. The call rests on the fitted dose curve; in most records, active means well fitted inhibition curve with a large enough effect; inconclusive means small, poorly fitted or top-dose-only effect; inactive means no such curve, though single readings can be large or run the other way.

Chain of Polyunsaturated fatty acid lipoxygenase ALOX15 (Homo sapiens) (P16050 whole entry, looked up): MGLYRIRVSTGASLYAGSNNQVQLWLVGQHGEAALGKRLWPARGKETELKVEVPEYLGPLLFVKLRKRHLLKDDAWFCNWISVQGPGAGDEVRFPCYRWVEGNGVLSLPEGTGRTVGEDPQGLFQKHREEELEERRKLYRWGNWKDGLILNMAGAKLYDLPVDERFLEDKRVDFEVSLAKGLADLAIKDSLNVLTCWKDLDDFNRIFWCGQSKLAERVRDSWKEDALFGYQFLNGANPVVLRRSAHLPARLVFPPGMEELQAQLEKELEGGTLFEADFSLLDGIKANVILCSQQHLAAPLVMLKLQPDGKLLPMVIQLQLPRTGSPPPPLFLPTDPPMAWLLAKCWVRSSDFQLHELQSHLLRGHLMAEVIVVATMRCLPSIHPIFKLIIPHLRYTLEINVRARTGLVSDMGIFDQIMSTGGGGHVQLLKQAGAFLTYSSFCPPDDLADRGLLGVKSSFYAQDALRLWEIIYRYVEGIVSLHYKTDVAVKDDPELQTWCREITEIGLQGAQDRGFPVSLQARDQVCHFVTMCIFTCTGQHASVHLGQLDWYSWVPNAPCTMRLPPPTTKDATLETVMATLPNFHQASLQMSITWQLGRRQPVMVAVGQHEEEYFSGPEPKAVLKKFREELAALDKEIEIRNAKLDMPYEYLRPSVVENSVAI

For `CCC(C)C(=O)c1c(O)c(C)c2oc3c(C)c(O)c(C(=O)C(C)CC)c(O)c3c2c1O` (stereo unspecified), the max response was -17.1%.
